108 compounds from ChEMBL document CHEMBL3988442, “University of Dundee, Small-Polar-MMV Screening Library” (2021) can be followed below.

SMILES strings stand for the structures. Hit rate of the full screen: of about 48,000 compounds, about 13,000 (27%) showed an effect of 50% or more. This is one part of the list.

This experiment concerns Wolbachia pipientis. As to the kind of experiment: Anti-Wolbachia Cell-Based Screen. Details: scale not given: in the data most compounds retested in dose-response had high values. The format is functional. Particulars: 5 µM.
Take `CN(C)c1cc2c(nn1)CCN(C(=O)C1CCc3ccccc31)C2` (stereo not drawn): the “Percent Effect” value is -4.6%.
The same measure for `Cc1cc(N2CCCN(CCc3ccccc3)CC2)ccn1`: 5.317%; for `Cc1ccc(C(=O)N2CCC3(CC2)CC(c2ccccc2)C(=O)N3)cn1.O=C(O)C(F)(F)F` (stereo not drawn): -11.02%.
The same measure for `Cc1cc(C(F)(F)F)nn1CC(C)C(=O)Nc1ccncc1` (stereo not drawn): 0.9571%.
The same measure for `c1ccc(CN2CCC(CCNc3ncnc4c3CCNCC4)C2)cc1` (stereo not drawn): 82.99%; for `O=C(NCCc1cccs1)NC1CCN(c2ncccn2)CC1`: 110.6%.
Consider `O=C(c1cccc2cc[nH]c12)N1CCC2(CCOC2)C1` (stereo not drawn), for which the “Percent Effect” value was -1.625%.
The result for `CC(C)(C)n1cc(CNC2CCN(C(=O)c3ccco3)CC2)cn1` reads -4.791%; that for `CC1CCCN(C(=O)c2nnn(-c3ccc(C(F)(F)F)cc3)n2)C1` (stereo not drawn), -23.6%.
`CCN1CCN(C(=O)C2CCOC2)c2ccccc21` (stereo not drawn): the “Percent Effect” value stood at 120.4%.
On to `CCn1cnnc1C1CCN(C(=O)c2cccc(N(C)C)c2)CC1`, for which the “Percent Effect” value was determined as 182%.
The same measure for `Cc1ccc(CN2CCC3(CCCC(=O)N3)CC2)s1.O=C(O)C(F)(F)F`: -45.29%; for `COC(=O)CCC(=O)N1CCc2nc(C(=O)N(C)C)sc2CC1`: -18.4%; for `CC(C)c1nc(O)c2nnn(C[C@@H]3CCCN(Cc4ccsc4)C3)c2n1`: 123.6%.
The result for `CN(C(=O)CCOc1ccccc1)C1CCN(CC2CCOC2)CC1` (stereo not drawn) reads -10.27%; that for `CC(c1ccncn1)N(C)S(=O)(=O)NCc1ccccc1` (stereo not drawn), 110.9%.
The same measure for `CN(Cc1cccc(Cl)c1)Cc1nnsc1Cl`: -20.09%.
`C=C(C)COc1cccc(CNCCc2nc(N)cc(O)n2)c1`: the “Percent Effect” value is 6.733%.
In the case of `COc1cccc2c1OCC(C(=O)NCCc1nc3c(s1)CCC3)C2` (stereo not drawn), the “Percent Effect” value was found to be 3.483%.
The same measure for `CCn1cc(NC(=O)NCC2(N3CCOCC3)CCSC2)cn1` (stereo not drawn): -22.54%.
The same measure for `O=C(O)C(F)(F)F.O=C(O)C(F)(F)F.O=C(O)C(F)(F)F.c1cncc(C[C@H]2[C@H](N3CCOCC3)CCN2Cc2cccs2)c1`: -5.101%; for `O=C(O)C(F)(F)F.O=C(c1cscn1)N1C[C@H]2CCCC(OCc3cccnc3)[C@H]2C1` (stereo partly drawn): -12.9%.
As to `COc1ccc(C(=O)C2CCCN(c3cnccn3)C2)c(C)c1` (stereo not drawn), the “Percent Effect” value was -36.51%.
The result for `Cc1ccc(N(C)S(=O)(=O)c2cc(C(=O)O)cs2)c(C)c1` reads 115%; that for `Cc1nc(CSCCC(=O)NCCNC(=O)OC(C)(C)C)cs1`, -7.243%; that for `Cc1cnn(CC2CCCN2C(=O)c2cnc3n[nH]c(C)c3c2)c1` (stereo not drawn), 1.676%.
Turning to `COCc1nnc2n1CCN(Cc1ccoc1)C2.O=C(O)C(F)(F)F`, the “Percent Effect” value is given as -3.646%.
The same measure for `NC(=O)c1cccc(CC2CCN(C(=O)CCc3cccc(F)c3)C2)c1` (stereo not drawn): -3.46%; for `C[C@@H]1CN(Cc2cc(C3CCCCC3)no2)CC[C@]1(C)O`: 4.197%.
Turning to `CN(C)S(=O)(=O)N1C[C@@H]2CC[C@H](C1)N(Cc1ccc3c(c1)OCCO3)C2`, the “Percent Effect” value is listed as 2.095%.
In the case of `CCOCCNC(=O)c1ccn(S(=O)(=O)c2ccc(C)cc2)c1`, the “Percent Effect” value is -5.067%.
The same measure for `Cc1ccc(C(N)c2cccs2)cc1` (stereo not drawn): 13.29%.
The result for `O=C(c1cccc2c1OCCO2)N1CCCC(n2cccn2)C1` (stereo not drawn) reads 108.1%; that for `Cc1nc(CCN)cc(N2CCOc3ccc(Cl)cc3C2)n1`, 10.69%.
As to `CN1CCC(c2cncc(C(=O)NCc3ccc(F)cc3)n2)CC1`, the “Percent Effect” value is 172.3%.
The result for `COCC1CN(Cc2cccc(C#N)c2)Cc2nccn2C1` (stereo not drawn) reads 107.2%.
The result for `CN(Cc1ccc2c(c1)OCO2)C(=O)c1ccc(=O)n(C)c1` reads -0.4136%; that for `CC(=O)c1cccc(OCCCC(=O)N(C)Cc2cnc(C)s2)c1`, -4.275%; that for `Cc1nc(C)n(C2CCCN(C(=O)CCCOc3ccccc3)C2)n1` (stereo not drawn), 1.016%.
The result for `Cc1nc2cc(OCc3nc(C(=O)NC(C)(CO)CO)co3)ccc2s1` reads 17.49%; that for `COCCC1CN(c2nc(-c3ccccc3)nc3c2CCNC3)CCO1` (stereo not drawn), -17.27%.
As for `CCc1nc(C(=O)N2CCN(C)CC2C)nn1-c1ccccc1Cl` (stereo not drawn), the “Percent Effect” value was 4.953%.
`O=C(c1cc(-c2cccs2)on1)N1CCCCC1Cn1cccn1` (stereo not drawn): the “Percent Effect” value was determined as 91.35%.
The same measure for `O=C(O)CCc1cccc(C2CCCN2Cc2cccc(Cl)c2)n1` (stereo not drawn): 91.67%; for `CCN(CC)c1ccc(NS(=O)(=O)c2cnn(CC)c2)cn1`: -19.91%.
As for `COCCOc1ncccc1C(=O)Nc1ccc(-n2cncn2)c(F)c1`, the “Percent Effect” value was -9.189%.
The result for `O=C(OCCNc1ncccn1)c1ccc(Br)s1` reads -22.12%.
The result for `Cc1csc(C2CCCCN2C(=O)c2cc(C)n(C)n2)n1` (stereo not drawn) reads 98.18%.
In the case of `CC(C)(CNC(=O)Nc1cccc(-c2cccs2)c1)C(N)=O`, the “Percent Effect” value is listed as 3.927%.
For the compound `CCCC(=O)N1CC[C@@H]2[C@H](CC1)N(Cc1cccc(C)n1)CCS2(=O)=O.O=C(O)C(F)(F)F`, the “Percent Effect” value stood at 0.2499%.
Consider `O=C(c1ccsc1)N1CCc2c(CNc3nccs3)n[nH]c2C1`, for which the “Percent Effect” value was found to be -7.215%.
The result for `CC(C)c1nnc2ccc(N3CCC(C(=O)Nc4nccs4)CC3)nn12` reads 11.38%; that for `O=C(O)C(F)(F)F.O=C(c1cccnc1)N1CCOC2(COCCN(c3cncnc3)C2)C1` (stereo not drawn), -2.912%; that for `CC(c1ccccc1Cl)N1CCN(C(=O)c2ccc(=O)[nH]c2)CC1` (stereo not drawn), -13%.
Consider `Cc1nn(C)c(Cl)c1CNCc1ccc(OCC(N)=O)cc1`, for which the “Percent Effect” value is 6.399%.
Turning to `CCC(CC)C(CNC(=O)Nc1cc(C)nn1C)N1CCOCC1` (stereo not drawn), the “Percent Effect” value is recorded as -3.913%.
The result for `Cc1ccc(N2CCCC(NCc3cc(C)on3)C2)nn1` (stereo not drawn) reads 114.3%; that for `COc1nc(C)ccc1CNC(=O)NC(C)(C)c1ncc(C)s1`, 40.1%.
The same measure for `c1cnnc(N2CCC(c3nnc(Cn4ccnc4)n3C3CC3)CC2)c1`: -16.04%.
`FC(F)(F)c1cccnc1N1CCC(OC2CCOCC2)CC1`: the “Percent Effect” value is 1.629%.
The result for `CCC(CO)N(Cc1ccccn1)C(=O)c1ncccc1C` (stereo not drawn) reads -0.3576%; that for `CC(C)CN1CCCn2nc(CNC(=O)Cc3cccc(O)c3)cc2C1`, 6.027%; that for `Cc1cc(NC(N)=O)ccc1OCC(F)(F)F`, 6.991%.
The result for `Cn1ccnc1-c1ccc(NCC2COc3ccccc3O2)nn1` (stereo not drawn) reads -1.636%.
The result for `COCc1cccc(NC(C)C(=O)N(C)Cc2cccc(F)c2)c1` (stereo not drawn) reads -0.4154%.
Consider `Cc1cc(C(=O)N2CCNC(=O)CC2)c(C)n1CC(F)(F)F`, for which the “Percent Effect” value is -3.477%.
The result for `COc1c(C2CCCN2C(=O)c2ccc3cc[nH]c3c2)c(C)nn1C` (stereo not drawn) reads -0.02537%.
The result for `OCc1ccc(CN2CCC(n3cc(C4CCCCC4)nn3)CC2)o1` reads 0.3058%; that for `Cc1cc(C)c(CNC(=O)N(C)Cc2nnc3n2CCC3)c(=O)[nH]1`, 2.2%.
The same measure for `Cc1noc(C)c1-c1cccc(C2CN(CC(=O)N(C)C)CCO2)n1.O=CO` (stereo not drawn): 138.9%; for `O=C(Cn1cccnc1=O)NC(Cc1ccsc1)c1ccccn1` (stereo not drawn): -0.3817%.
Consider `CN(C)C(=O)CNS(=O)(=O)c1cc(Br)ccc1F`, for which the “Percent Effect” value came out at 0.0286%.
The same measure for `CCC(C)N(Cc1ccc(C)cc1)Cc1c[nH]c(C)n1` (stereo not drawn): 14.09%; for `Cn1cccc1C(=O)N1CC[C@@H]2[C@@H]1CC(=O)N2CC1CCOCC1`: -5.807%.
As to `Cc1csc(N2CCN(CCCN3CCCC3=O)CC2)n1`, the “Percent Effect” value is -4.511%.
With `Nc1nc(C2CCN(C(=O)c3cnco3)CC2)cs1`, the “Percent Effect” value came to 114.6%.
With `CCNc1ncc(CN(CCN(C)C)Cc2ccc(C)s2)cn1`, the “Percent Effect” value amounted to 9.658%.
Consider `CCS(=O)(=O)N1CCCn2nnc(CNC(C)=O)c2C1`, for which the “Percent Effect” value was 115.8439%.
On to `O=C(CCc1cccnc1)N1CCCCC1c1ccn2ccnc2n1` (stereo not drawn), for which the “Percent Effect” value was found to be 103.4%.
Consider `Cc1noc(CNc2ccc(C(=O)N3CCCC(C)C3)cc2C)n1` (stereo not drawn), for which the “Percent Effect” value is listed as 71.8%.
The result for `Cc1csc(C2CCCCN2C(=O)c2cn[nH]c2C)n1` (stereo not drawn) reads 83.45%.
`CCn1nc(CNC(=O)C2CC(=O)N(C3CCCC3)C2)c2ccccc21` (stereo not drawn): the “Percent Effect” value is -24.02%.
The result for `CN(C)C(=O)c1ccc2c(c1)N(C)C(CC(=O)NCc1ccno1)CO2` (stereo not drawn) reads -14.39%.
For the compound `COc1ccc(CN(C)c2ncc(S(N)(=O)=O)s2)c(OC)c1`, the “Percent Effect” value is -0.4358%.
The result for `Cc1ccc2c(c1)C1(CCN(C(N)=O)CC1)CN2C(=O)N(C)C` reads 10.3%.
The same measure for `CC(=O)N1CCCCC1c1cc(CO)[nH]n1` (stereo not drawn): -3.311%; for `Cc1nc(C)n(CC(C)C(=O)N2CCC(CN3CCOCC3)CC2)n1` (stereo not drawn): -24.3%.
The same measure for `Cc1cc(-c2n[nH]c3c2CN(S(=O)(=O)c2ccsc2)CC3)c(C)o1`: 6.081%; for `CN(Cc1ccc(Cl)s1)C(=O)CN1CC(n2cccn2)C1`: -39.44%; for `CCOCc1ccc(CNC2=NCCCN2)cc1.I`: 0.3337%.
Turning to `O=C(NCCc1nc(-c2cccnc2)no1)c1ccc(C2CCCO2)s1` (stereo not drawn), the “Percent Effect” value came out at 9.289%.
Turning to `CCC1CN(CCCO)c2ccccc2O1` (stereo not drawn), the “Percent Effect” value is recorded as 49.62%.
The same measure for `Cc1cn2nc(N3CCCN(Cc4noc(C)n4)CC3)sc2n1`: 4.27%; for `CCOC1CCN(C(=O)NCCc2ccn(-c3ccccc3)n2)CC1`: 152.6%; for `Cc1noc2ncc(C(=O)N(CC3CCOC3)C3CC3)cc12` (stereo not drawn): -8.329%.
The same measure for `Cc1cnn(CCC(=O)N2CCCC(c3noc(C)n3)C2)c1` (stereo not drawn): 105%.
The same measure for `CCc1nnsc1C(=O)NCC1CN(CC(C)C)CCO1` (stereo not drawn): 19.89%; for `Cc1ccccc1N1CCN(C(=O)CC(C)C)CC1`: -38.06%; for `Cc1ccoc1C(=O)N1C[C@H]2CCC[C@@]2(COCc2ccncc2)C1.O=C(O)C(F)(F)F`: 6.221%.
`O=C(O)C(F)(F)F.O=C(c1cccnc1)N1CCCC2(COCCN(c3ccccc3)C2)C1` (stereo not drawn): the “Percent Effect” value is listed as 104.3%.
The same measure for `Cc1cc(C(F)(F)F)nc(CNC(=O)CCCN2CCCCC2)n1`: -0.7363%.
The same measure for `Cc1cc(-n2nc(C)nc2-c2cn(CCN)nn2)ccn1`: -45.52%; for `COC(=O)N1CCC(NC(=O)c2cc(S(N)(=O)=O)ccc2C)CC1`: 98.52%; for `COC(=O)C(NC(=O)CC(C)C)c1cc(F)ccc1F` (stereo not drawn): 110.3%.
The result for `CC1CCN(C)c2ccccc2N1C(=O)c1ccnc(-n2cncn2)c1` (stereo not drawn) reads -2.842%.
On to `Cc1cc(NC(=O)CCNC(C)(C)c2nc(C)c(C)s2)no1`, for which the “Percent Effect” value amounted to -5.204%.
The result for `Cc1ccc(N2CCCC(NCc3ccccn3)C2)nn1` (stereo not drawn) reads 95.9%; that for `COc1nn(C)cc1C(=O)N1CCC(c2nnc(-c3ccsc3)o2)CC1`, 120.9%.
